Measured values as given in PubChem BioAssay (NCATS).
Results filed as inconclusive are left out. Entries that show only a call come without a potency. Activity calls are given as the source filed them. The call rests on the fitted dose curve; in most records, active means well fitted inhibition curve with a large enough effect; inconclusive means small, poorly fitted or top-dose-only effect; inactive means flat fitted curve, though single readings scatter.

molecular target: Calcium and integrin-binding protein 1 (Homo sapiens) (UniProt Q99828); assay: Primary qHTS for Identification of Calcium Integrin Binding Protein 1 (CIB1) Competitor (AID 1508620); details: CIB1-GST / FITC-alphaIIb peptide fluorescence polarization; series mostly up to 114 µM;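 further: GST tagged CIB1 binding a fluorescein labelled alphaIIb integrin peptide tracer; top concentration of the series differs between compounds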
Procedure, shortened: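 CIB1-GST (1 uM final) and compound incubated 15 min at room temperature before adding FITC-alphaIIb peptide tracer (100 nM final). Competition for binding read by fluorescence polarization (ex 480, em 540) after another 15 min at room temperature.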

Chain of Calcium and integrin-binding protein 1 (Homo sapiens) (Q99828 whole entry, looked up): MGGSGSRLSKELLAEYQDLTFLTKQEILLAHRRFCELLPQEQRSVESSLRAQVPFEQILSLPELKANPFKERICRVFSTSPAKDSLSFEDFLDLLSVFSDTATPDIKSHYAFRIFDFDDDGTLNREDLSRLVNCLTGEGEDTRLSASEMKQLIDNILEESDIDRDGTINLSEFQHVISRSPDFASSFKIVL

Q: Cc1cc(N[S+](=O)([O-])c2ccc(NC(=O)Cc3ccc(F)c(F)c3)cc2)no1 was tested. Which Potency did it give?
A: inactive

Q: Which Potency does the source give for Cc1ccc(NS(=O)(=O)c2ccc3c(c2)CC(=O)N3C)cc1C here?
A: inactive

Q: For COc1cc(F)c(S(=O)(=O)N2CCCN(S(=O)(=O)c3ccc(NC(C)=O)cc3)CC2)c(F)c1, which Potency is on record?
A: inactive

Q: How did the Potency turn out when Cc1cc(C)nc(NC(=S)N2CCN(c3cncnc3)CC2)c1 was run?
A: inactive

Q: How did the Potency turn out when Cc1ccc2nc3sc(C(=O)NCCN4CCOCC4)cc3cc2c1 was run?
A: inactive

Q: With COc1cc(O)c(C(CC(=O)N2CCCC(c3nc4ccccc4o3)C2)c2ccc3c(c2)OCO3)c(OC)c1 (stereo unspecified) as the molecule, how does the Potency read?
A: inactive

Q: Cn1nnnc1Sc1ncnc2scc(-c3cccs3)c12 was tested. Which Potency did it give?
A: inactive

Q: How did the Potency turn out when C=CCNc1oc(-c2cccc(Cl)c2)nc1C#N was run?
A: inactive

Q: Cc1nc(CCN(C)c2ncnc3ccc(-c4ccc5c(c4)OCO5)cc23)cs1 was tested. Which Potency did it give?
A: inactive

Q: For O=C(Nc1ccc2sccc2c1)Nc1nnc(-c2cccnc2)s1, which Potency is on record?
A: inactive

Q: For CC(=O)Nc1sc2c(c1-c1ccccc1F)CCNC2, which Potency is on record?
A: inactive

Q: With COC(=O)c1ccccc1S(=O)(=O)Nc1cc(=O)c2ccccc2[nH]1 as the molecule, how does the Potency read?
A: inactive

Q: Cc1cc(C)n2ncc(C(=O)Nc3ccccc3C)c2n1 was tested. Which Potency did it give?
A: inactive

Q: Which Potency does the source give for COc1cccc(-c2ccc3ncnc(NCc4cccc(F)c4)c3c2)c1 here?
A: inactive

Q: With Cn1nnnc1Sc1ncnc2scc(-c3cccc(C#N)c3)c12 as the molecule, how does the Potency read?
A: inactive

Q: With O=C1c2ccccc2C(=O)N1c1cccc2cccnc12 as the molecule, how does the Potency read?
A: inactive

Q: O=C1Nc2ccccc2/C1=C\c1cc(Br)c(O)c(Br)c1 was tested. Which Potency did it give?
A: inactive

Q: COc1cccc(C2=Nn3c(nnc3-c3cccc(OC)c3OC)SC2)c1 was tested. Which Potency did it give?
A: inactive

Q: How did the Potency turn out when Cc1ccc(OCCn2c(CCNC(=O)c3cccc(NC(=O)OC(C)(C)C)c3)nc3ccccc32)cc1 was run?
A: inactive

Q: O=C(Nc1ccc(F)c(C(F)(F)F)c1)Nc1nnc(-c2ccncc2)o1 was tested. Which Potency did it give?
A: inactive

Q: COc1ccc(C=O)cc1COc1ccc(NC(C)=O)cc1 was tested. Which Potency did it give?
A: inactive
